Assay results published in PubChem BioAssay (EPA / NIEHS).
Active and inactive are the calls of the source. Rule for the calls: active = hit-call score of the fitted dose curve at least 0.9, where 1 is the maximum; inactive = score below 0.9.

Columns and labels:
[1] = read-out: Interleukin-1 alpha (IL1a), IL1A (gene 3552); assay: BSK_KF3CT_IL1a: BioMAP Diversity Plus: KF3CT Assay for Interleukin-1 alpha (IL1a) Biomarker Activity (AID 2283070); conditions: primary human keratinocytes with fibroblasts; actives raise or lower the signal
In short: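 Primary human keratinocyte plus foreskin fibroblast co-culture, dosed and measured at 24 h in 96-well plates. IL-1a level quantified by ELISA; bidirectional fit relative to DMSO.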

[2] = read-out: Transforming growth factor beta 1 (TGFb1), TGFB1 (gene 7040); assay: BSK_KF3CT_TGFb1: BioMAP Diversity Plus: KF3CT Assay for Transforming growth factor beta 1 (TGFb1) Biomarker Activity (AID 2283072); conditions: primary human keratinocytes with fibroblasts; actives raise or lower the signal
In short: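 Human keratinocyte/foreskin fibroblast co-culture; TGF-b1 measured by ELISA 24 h after dosing, fitted bidirectionally versus DMSO. Cytotoxicity checked in parallel cultures by total protein (SRB staining, 560 nm).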

[3] = read-out: C-C motif chemokine 2 (Homo sapiens) (UniProt P13500); assay: BSK_KF3CT_MCP1: BioMAP Diversity Plus: KF3CT Assay for Monocyte Chemoattractant Protein 1 (MCP1/CCL2) Biomarker Activity (AID 2283073); conditions: primary human keratinocytes with fibroblasts; actives raise or lower the signal
In short: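 Biomarker MCP-1 is measured by ELISA in primary human keratinocytes co-cultured with foreskin fibroblasts, 24 h after chemical treatment; DMSO serves as the negative control and activity baseline.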

[4] = read-out: Matrix Metallopeptidase 9 (MMP9), MMP9 (gene 4318); assay: BSK_KF3CT_MMP9: BioMAP Diversity Plus: KF3CT Assay for Matrix Metallopeptidase 9 (MMP9) Biomarker Activity (AID 2283074); conditions: primary human keratinocytes with fibroblasts; actives raise or lower the signal;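 for AC50: MMP9 protein level quantified by ELISA in the co-culture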
In short: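 Human keratinocyte and foreskin fibroblast co-culture exposed to chemicals for 24 h; MMP9 biomarker measured by ELISA, bidirectional fitting relative to DMSO; cytotoxicity tracked by SRB total protein staining in parallel cultures.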

[5] = read-out: urokinase plasminogen activator (uPA), PLAU (gene 5328); assay: BSK_KF3CT_uPA: BioMAP Diversity Plus: KF3CT Assay for urokinase plasminogen activator (uPA) Biomarker Activity (AID 2283075); conditions: primary human keratinocytes with fibroblasts; actives raise or lower the signal
In short: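 Primary human keratinocyte/foreskin fibroblast co-culture exposed to chemical; uPA measured by ELISA at 24 h. Bidirectional fit versus DMSO, with parallel SRB total-protein staining for cytotoxicity.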

CD40, CD40 (gene 958) [6] = assay: BSK_LPS_CD40: BioMAP Diversity Plus: LPS Assay for CD40 Biomarker Activity (AID 2283076); conditions: primary human HUVEC with PBMC; actives raise or lower the signal
In short: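 Using a multiplexed primary human co-culture (umbilical vein endothelium plus PBMC), CD40 was read by ELISA 24 h after dosing, with cytotoxicity tracked by sulforhodamine B staining of parallel cultures and activity fitted bidirectionally versus DMSO.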

[7] = read-out: E-selectin (Homo sapiens) (UniProt P16581); assay: BSK_LPS_Eselectin: BioMAP Diversity Plus: LPS Assay for Eselectin Biomarker Activity (AID 2283077); conditions: primary human HUVEC with PBMC; actives raise or lower the signal
In short: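 Dose chemical onto LPS-driven HUVEC/PBMC co-culture; after 24 h, run ELISA for E-selectin; fit up- and down-going responses relative to DMSO control.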

[8] = read-out: Interleukin-8 (IL8), CXCL8 (gene 3576); assay: BSK_LPS_IL8: BioMAP Diversity Plus: LPS Assay for Interleukin-8 (IL8) Biomarker Activity (AID 2283078); conditions: primary human HUVEC with PBMC; actives raise or lower the signal
In short: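 In this LPS system, chemical-treated human umbilical vein endothelium/PBMC co-cultures were harvested at 24 h for IL-8 ELISA.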

[9] = BSK_LPS_SRB: Viability Assessment in the BioMAP Diversity Plus: LPS Assay (AID 2283079); conditions: primary human HUVEC with PBMC;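 note: total protein by sulforhodamine B absorbance as a cytotoxicity measure; measured one day after compound addition; fitted in both directions against DMSO so loss or gain of signal counts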
In short: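 Cytotoxicity endpoint in human endothelial–PBMC co-culture: 24 h exposure, then SRB (0.1%) staining, 560 nm read.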

[10] = read-out: Interleukin-1 alpha (IL1a), IL1A (gene 3552); assay: BSK_LPS_IL1a: BioMAP Diversity Plus: LPS Assay for Interleukin-1 alpha (IL1a) Biomarker Activity (AID 2283080); conditions: primary human HUVEC with PBMC; actives raise or lower the signal
In short: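 Primary human HUVEC and PBMC co-culture stimulated with LPS is dosed and harvested at 24 h. Both increases and decreases in ELISA-measured IL-1a are scored relative to DMSO.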

[11] = read-out: Monocyte Chemoattractant Protein-1 (MCP1), CCL2 (gene 6347); assay: BSK_LPS_MCP1: BioMAP Diversity Plus: LPS Assay for Monocyte Chemoattractant Protein-1 (MCP1) Biomarker Activity (AID 2283081); conditions: primary human HUVEC with PBMC; actives raise or lower the signal;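 for AC50: secreted MCP-1 protein quantified by ELISA in culture supernatant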
In short: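 Values derive from bidirectional fitting against DMSO of ELISA-measured MCP-1 in a human primary endothelial and mononuclear cell co-culture, 24 h after chemical addition under LPS activation.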

[12] = BSK_LPS_PGE2: BioMAP Diversity Plus: LPS Assay for Prostaglandin E2 (PGE2) Biomarker Activity (AID 2283082); conditions: primary human HUVEC with PBMC; actives raise or lower the signal;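 for AC50: secreted prostaglandin E2 measured by ELISA in LPS-stimulated co-culture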
In short: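 HUVEC plus human PBMC co-culture stimulated with LPS; secreted PGE2 quantified by ELISA 24 h after chemical dosing. Activity fitted bidirectionally against DMSO baseline; parallel SRB staining (0.1% SRB after 10% TCA fixation, 560 nm) flags overt cytotoxicity.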

[13] = read-out: Macrophage colony-stimulating factor (MCSF), CSF1 (gene 1435); assay: BSK_LPS_MCSF: BioMAP Diversity Plus: LPS Assay for Macrophage colony-stimulating factor (MCSF) Biomarker Activity (AID 2283083); conditions: primary human HUVEC with PBMC; actives raise or lower the signal
In short: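 Bidirectional fit versus DMSO of ELISA-measured M-CSF in co-cultured human umbilical vein endothelial cells and PBMC, sampled 24 h after dosing.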

[14] = read-out: Tissue Factor, F3 (gene 2152); assay: BSK_LPS_TissueFactor: BioMAP Diversity Plus: LPS Assay for Tissue Factor Biomarker Activity (AID 2283084); conditions: primary human HUVEC with PBMC; actives raise or lower the signal
In short: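 Read-out: CD142 ELISA, 24 h. System: LPS-driven human endothelial/PBMC co-culture. Analysis: up- or down-signal fitted against DMSO.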

[15] = read-out: Tumor necrosis factor (Homo sapiens) (UniProt P01375); assay: BSK_LPS_TNFa: BioMAP Diversity Plus: LPS Assay for Tumour Necrosis Factor alpha (TNFa) Biomarker Activity (AID 2283085); conditions: primary human HUVEC with PBMC; actives raise or lower the signal;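 for AC50: TNFa protein level quantified by ELISA in the co-culture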
In short: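 Human umbilical vein endothelial cells co-cultured with PBMC and stimulated with LPS. TNFa was measured by ELISA 24 h after chemical dosing, fitted bidirectionally relative to DMSO.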

[16] = read-out: Vascular cell adhesion molecule 1 (VCAM1), VCAM1 (gene 7412); assay: BSK_LPS_VCAM1: BioMAP Diversity Plus: LPS Assay for Vascular cell adhesion molecule 1 (VCAM1) Biomarker Activity (AID 2283086); conditions: primary human HUVEC with PBMC; actives raise or lower the signal
In short: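 Human umbilical vein endothelial cells co-cultured with PBMC and stimulated with LPS; VCAM-1 measured by ELISA 24 h after dosing. Bidirectional curve fitting against DMSO baseline; cytotoxicity tracked in parallel by SRB total-protein staining.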

CD38, CD38 (gene 952) = assay: BSK_SAg_CD38: BioMAP Diversity Plus: SAg Assay for CD38 Biomarker Activity (AID 2283087); conditions: primary human HUVEC with PBMC; actives raise or lower the signal
In short: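 Human HUVEC plus PBMC co-culture stimulated with superantigen; CD38 measured by ELISA 24 h after chemical dosing. Fluorescence read-out, bidirectional fit against DMSO; cytotoxicity tracked in parallel by SRB and Alamar Blue.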

CD40, CD40 (gene 958) [17] = assay: BSK_SAg_CD40: BioMAP Diversity Plus: SAg Assay for CD40 Biomarker Activity (AID 2283088); conditions: primary human HUVEC with PBMC; actives raise or lower the signal
In short: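 Endpoint derived by fitting increases or decreases versus DMSO controls. CD40 is detected by fluorescence ELISA in a human vascular co-culture of endothelium and PBMC at 24 h.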

CD69, CD69 (gene 969) = assay: BSK_SAg_CD69: BioMAP Diversity Plus: SAg Assay for CD69 Biomarker Activity (AID 2283089); conditions: primary human HUVEC with PBMC; actives raise or lower the signal;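 for AC50: cell surface CD69 protein quantified by ELISA with fluorescence detection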
In short: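 Values derive from bidirectional fitting relative to DMSO vehicle. Cells: umbilical vein endothelium plus peripheral blood mononuclear cells, treated 24 h before fluorescent ELISA for CD69.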

[18] = read-out: TIMP metallopeptidase inhibitor 2 (TIMP2), TIMP2 (gene 7077); assay: BSK_KF3CT_TIMP2: BioMAP Diversity Plus: KF3CT Assay for TIMP metallopeptidase inhibitor 2 (TIMP2) Biomarker Activity (AID 2283071); conditions: primary human keratinocytes with fibroblasts; actives raise or lower the signal
In short: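 Co-culture of human primary keratinocytes and foreskin fibroblasts, measured 24 h after chemical dosing. TIMP-2 quantified by ELISA and fitted in both directions relative to DMSO. Cytotoxicity checked in parallel cultures by SRB total-protein staining.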

E-selectin (Homo sapiens), sequence (P16581 whole entry, looked up): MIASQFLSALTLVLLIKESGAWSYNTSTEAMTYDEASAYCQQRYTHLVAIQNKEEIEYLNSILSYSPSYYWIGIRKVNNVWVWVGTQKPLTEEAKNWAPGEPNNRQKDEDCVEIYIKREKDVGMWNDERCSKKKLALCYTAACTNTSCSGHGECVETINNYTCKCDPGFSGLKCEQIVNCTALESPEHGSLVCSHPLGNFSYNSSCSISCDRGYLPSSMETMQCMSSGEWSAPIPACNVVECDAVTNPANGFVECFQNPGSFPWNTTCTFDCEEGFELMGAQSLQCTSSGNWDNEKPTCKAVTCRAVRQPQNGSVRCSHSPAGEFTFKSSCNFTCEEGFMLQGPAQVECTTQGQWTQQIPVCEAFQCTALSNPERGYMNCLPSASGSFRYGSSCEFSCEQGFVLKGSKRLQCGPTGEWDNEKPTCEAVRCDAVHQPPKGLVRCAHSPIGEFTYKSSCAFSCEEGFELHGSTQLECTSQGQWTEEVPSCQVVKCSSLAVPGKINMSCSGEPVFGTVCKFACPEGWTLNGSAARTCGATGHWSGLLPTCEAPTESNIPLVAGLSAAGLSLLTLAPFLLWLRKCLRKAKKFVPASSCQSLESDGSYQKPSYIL
Tumor necrosis factor (Homo sapiens), sequence (P01375 whole entry, looked up): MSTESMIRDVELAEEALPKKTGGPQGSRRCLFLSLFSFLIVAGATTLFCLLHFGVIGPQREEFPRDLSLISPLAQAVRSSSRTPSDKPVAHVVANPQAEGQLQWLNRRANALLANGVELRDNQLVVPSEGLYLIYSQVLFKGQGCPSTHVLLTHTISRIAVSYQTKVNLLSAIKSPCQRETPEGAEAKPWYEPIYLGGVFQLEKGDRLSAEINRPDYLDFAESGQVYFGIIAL

In the case of CCOC(N)=O, the outcome [1] is reported as “inactive”, the outcome [2] is reported as “inactive” and the outcome [3] is reported as “inactive”. The outcome [4] was “inactive”, the outcome [5] was “inactive” and the outcome (CD40, CD40 (gene 958) [6]) was “inactive”. For the same compound, the outcome [7] was “inactive”, the outcome [8] was “inactive” and the outcome [9] was “inactive”. For the same compound, the outcome [10] was “inactive”, the outcome [11] was “inactive” and the outcome [12] was “inactive”. For the same compound, the outcome [13] was “inactive”, the outcome [14] was “inactive” and the outcome [15] was “inactive”. For the same compound, the outcome [16] was “inactive”, the outcome (CD38, CD38 (gene 952)) was “inactive” and the outcome (CD40, CD40 (gene 958) [17]) was “inactive”. The outcome (CD69, CD69 (gene 969)) was “inactive”.
With CCN(CC)C(=S)SSC(=S)N(CC)CC the AC50 [1] was 13.4 µM (active), the AC50 [18] was 12.4 µM (active) and the AC50 [3] was 10.5 µM (active). The AC50 [4] was 14.2 µM (active), the AC50 [5] was 14.8 µM (active) and the AC50 (CD40, CD40 (gene 958) [6]) was 30.4 µM (active). The AC50 [7] was 34.8 µM (active), the AC50 [8] was 29.7 µM (active) and the AC50 [9] was 31.1 µM (active). The AC50 [11] was 29.5 µM (active), the AC50 [12] was 14.9 µM (active) and the AC50 [13] was 30.3 µM (active). For the same compound, the AC50 [14] was 27.6 µM (active), the AC50 [15] was 15.4 µM (active) and the AC50 [16] was 28 µM (active). The AC50 (CD38, CD38 (gene 952)) was 31.7 µM (active) and the AC50 (CD69, CD69 (gene 969)) was 20 µM (active).
